Potency and activity change, negative = inhibition data for 40 compounds are collected here from PubChem BioAssay (NCATS).

Records with an inconclusive call do not appear. Where a call stands in place of a potency, no number is given. Calls of active or inactive are those of the source. The call rests on the fitted dose curve; in most records, active means well fitted inhibition curve with a large enough effect; inconclusive means small, poorly fitted or top-dose-only effect; inactive means flat fitted curve, though single readings scatter.
Potency means the concentration at half of the fitted maximal effect.

The target in this test is Phospholipid hydroperoxide glutathione peroxidase GPX4 (Homo sapiens) (UniProt P36969). In words: Primary qHTS Assay for Inhibitors of Recombinant Selenoprotein Glutathione Peroxidase 4 (GPX4) (AID 1845192). Further: nearly all actives have a fitted effect of over 65% in size. Particulars: recombinant GPX4, GR-coupled NADPH fluorescence, 15 min; series mostly up to 50 µM. From the text: Assay Provider: Elias S.J. Arner MD PhD.
Phospholipid hydroperoxide glutathione peroxidase GPX4 (Homo sapiens), sequence (P36969 whole entry, looked up): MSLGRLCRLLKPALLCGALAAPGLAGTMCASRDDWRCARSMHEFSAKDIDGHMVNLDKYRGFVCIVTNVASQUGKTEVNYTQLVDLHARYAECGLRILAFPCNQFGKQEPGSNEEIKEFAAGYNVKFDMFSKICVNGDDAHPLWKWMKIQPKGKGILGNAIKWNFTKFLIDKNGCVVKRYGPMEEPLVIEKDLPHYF
Department of Medical Biochemistry and Biophysics
Karolinska Institutet, Solna, Stockholm, Sweden
Selenoprotein glutathione peroxidases (GPX), like the ubiquitously expressed GPX1 and the ferroptosis modulator GPX4, enact their antioxidant activities by reducing hydroperoxides using glutathione. […] GPX1 and GPX4 inhibitors have thus shown promise as anti-cancer agents. Existing inhibitors are often promiscuous, or modulate GPX activity only indirectly, so novel direct inhibitors identified through screening against GPX1 and GPX4 could be valuable. Here, we developed optimized glutathione reductase (GR)-coupled GPX assays for the biochemical high-throughput screen (HTS) of almost 12,000 compounds with known mechanisms of action. Initial hits were triaged using a GR counter-screen, assessed for isoform specificity using a separate GPX2 assay, and were assessed for general selenocysteine-targeting activity using a thioredoxin reductase (TXNRD1) assay. With this suite of assays, we identified novel GPX1/GPX2- and GPX4-specific inhibitors and can here present a validated pipeline for future discovery research for selenoprotein-targeting agents.
SEQUENCE No. (e.g., 1, 2, 3, etc.); […] (e.g., Cells, Incubation, Reagent, etc.); VALUE; DESCRIPTION.
1; Reagent 1; 3 uL; 333.33 nM GPx4 enzyme or no enzyme control in 1536-well, black, solid Greiner assay plate.
2; Compound; 25 nL; Kalypsis pin tool (Wako USA) equipped with a 1536-well pin head.
3; Incubation; 30 min; room temperature.
4; Reagent 2; 1 uL; 500 nM GR, 5 mM GSH, 2.5 mM NADPH solution
5; Reagent 3; 1 uL; 2.5 mM CHP in 50% EtOH.
6; Detection; Fluorescence; ViewLux microplate reader, excitation 340 nm and emission 450 nm.
7; Incubation; 15 min; room temperature.
8; Detection; Fluorescence; ViewLux microplate reader, excitation 340 nm and emission 450 nm.
NOTES (numbers refer to Sequence numbers above)
1. 3 µL of 333.33 nM GPX4 and 0.016% BSA in assay buffer (50 mM Tris-HCl, 2 mM EDTA (pH 7.5), 150 mM NaCl) was added to columns 3-48 of 1536-well plates using a BioRAPTR Flying Reagent Dispenser (Let's Go Robotics (LGR), Carlsbad, CA). A no-enzyme control (0.01% BSA in TES assay buffer) was added to columns 1-2.
2. 25 nL, library and DMSO controls were added to each well with a pin tool (Kalypsys).
3. The assay plates were incubated for 30 minutes at room temperature.
4. 1 µL of master mix (500 nM glutathione reductase (GR), 5 mM reduced glutathione (GSH), 2.5 mM NADPH in assay buffer) was added.
5. 1 µL of cumene hydroperoxide (CHP) ([2.5 mM] in 50% EtOH) was then added within 5 minutes to initiate the reaction. Final concentrations were: 200 nM GPX4, 1 mM GSH, 0.5 mM CHP, 0.5 mM NADPH, 100 nM GR, 0.01% BSA.
6. Initial fluorescence readout (t=0) at 340/450 nm was measured using a ViewLux multimodal detector (PerkinElmer, Waltham, MA).
8. Endpoint fluorescence readout (t=15) at 340/450 nm was measured 15 min after room temperature incubation.
Consider `CC(C)c1ccc(CC(=O)N2CCC[C@@H](c3cccc(OC(C)(C)C(=O)O)c3)C2)cc1`, for which the Potency result was “inactive”. For the compound `CCN[C@@H]1C[C@H](N)[C@@H](O[C@H]2OC(CN)=CC[C@H]2N)[C@H](O)[C@H]1O[C@H]1OC[C@](C)(O)[C@H](NC)[C@H]1O`, the Potency entry was “inactive”.

Take `O=C1NC(Cc2ccc(O)cc2)C(=O)N2CCCC12` (stereo not given): the Potency entry was “inactive”. In the case of `CCCC1=CC2=C(CO1)C(=O)C(C)(OC(=O)c1c(C)cc(OC)cc1O)C(O)C2` (stereo not given), the Potency result is “inactive”.

As for `C=C1CC2[C@]3(C)C(=C(O)C(=O)[C@@]2(C)[C@]2(C(=O)OC)C(=O)C(C)OC(=O)[C@@]12C)C(C)(C)C(=O)CC3O` (stereo not given in full), the Potency entry is “inactive”. `O=C(NC[C@H](O)CN1CCc2ccccc2C1)c1cc(NC2COC2)ncn1`: the Potency entry was “inactive”. The same measure, in the same setting: for `CCc1nc(C(N)=O)c(Nc2ccc(N3CCC(N4CCN(C)CC4)CC3)c(OC)c2)nc1NC1CCOCC1` the value was “inactive”. The same measure, in the same setting: as for `C[C@@H]1C[C@H](O[C@@H]2O[C@H](CO[C@@H]3OC[C@](O)(CO)[C@H]3O)[C@@H](O)[C@H](O)[C@H]2O)CC(C)(C)[C@H]1/C=C/[C@@H](C)O`, the entry is “inactive”; as for `CC1(C)CCC[C@@]2(C)[C@H]1[C@H](O)C=C1COC(=O)[C@@]12O`, “inactive”; as for `OC[C@H]1O[C@@H](n2cnc3c(NCc4ccc(O)cc4)ncnc32)[C@H](O)[C@@H]1O`, “inactive”. On the same count and under the same terms, for `CC1CCC2C(C(=O)O)=CC3CC(C)(C)CC132` (stereo not given) the value was “inactive”; for `CC(=O)OC[C@@]12[C@H](O)C[C@]3(C)C(=CCC4[C@@]5(C)CC[C@H](O[C@@H]6O[C@H](C(=O)O)[C@@H](O[C@@H]7O[C@H](CO)[C@@H](O)[C@H](O)[C@H]7O)[C@H](O)[C@H]6O[C@@H]6O[C@H](CO)[C@@H](O)[C@H](O)[C@H]6O)[C@](C)(CO)C5CC[C@]43C)[C@@H]1CC(C)(C)[C@@H](OC(C)=O)[C@@H]2O` (stereo not given in full), “inactive”. For `C#Cc1cnc2[nH]c(=O)n(C(CC)CC)c2n1`, the Potency was 18 µM (active).

Consider `CC12CCC3C(C)(C)C(O)CCC3(C)C1Cc1c(oc(C(=O)O)cc1=O)O2` (stereo not given), for which the Potency entry was “inactive”. With `CNc1nc(Nc2cnn([C@H]3CCN(C4COC4)C[C@@H]3F)c2Cl)ncc1C(F)(F)F`, the Potency entry was “inactive”. For `CC(C)(C)C(=O)OCOC(=O)[C@@H]1N2C(=O)[C@@H](N=CN3CCCCCC3)[C@H]2SC1(C)C`, the Potency result was “inactive”. Still for that read-out and setting: for `COC(=O)C12C(=O)C(C)=C(O)C1(C)C(C)=CC1C34CCC(OC3=O)C(C)(C)C4CCC12C` (stereo not given) the value was “inactive”; for `CC(C)(O)C1CC=C(C(=O)OCC2OC(Oc3c(O)cc(C(=O)O)cc3O)C(O)C(O)C2O)CC1` (stereo not given), “inactive”. For the compound `COCCCNCC1COc2ccccc2O1` (stereo not given), the Potency result was “inactive”. As for `C=C(C(=O)O)[C@@H]1CC=C2CCC[C@H](C)[C@@]2(C)C1`, the Potency entry was “inactive”. Regarding `COc1cc2c(Nc3ccc(Cl)c(Cl)c3F)ncnc2cc1OCC1C[C@@H]2CN(C)C[C@@H]2C1` (stereo not given in full), the Potency entry was “inactive”. On the same count and under the same terms, for `CC(=O)NCCCCn1c2c(c3ccccc31)C(=O)NCC2` the value was “inactive”.

As for `C[C@H]1C[C@H]2[C@@H]3CCC4=CC(=O)C=C[C@]4(C)[C@@]3(F)[C@@H](O)C[C@]2(C)[C@@]1(O)C(=O)COP(=O)(O)O`, the Potency result was “inactive”. For the compound `O=C(O[C@H]1[C@@H]2C=CO[C@@H](O[C@@H]3O[C@H](CO)[C@@H](O)[C@H](O)[C@H]3O)[C@@H]2[C@@]2(CO)O[C@@H]12)c1ccc(O)c(O)c1`, the Potency entry is “inactive”. In the case of `C[C@@H]1O[C@@H](O[C@H]2[C@H](O[C@H]3[C@H](O[C@H]4CC[C@@]5(C)C(CC[C@]6(C)C5CC=C5[C@@H]7CC(C)(C(=O)O)C[C@@H](O)[C@]7(C)CC[C@]56C)[C@@]4(C)CO)O[C@H](C(=O)O)[C@@H](O)[C@@H]3O)O[C@H](CO)[C@H](O)[C@@H]2O)[C@H](O)[C@H](O)[C@H]1O` (stereo not given in full), the Potency result was “inactive”.

Regarding `COc1cc(/C=C/C(=O)O[C@H]2[C@H](OC(=O)/C=C/c3cc(OC)c(O)c(OC)c3)O[C@H](CO[C@@H]3O[C@H](CO)[C@@H](O)[C@H](O)[C@H]3O)[C@@H](O)[C@@H]2O)ccc1O`, the Potency entry was “inactive”.

As to `C[C@@H]1O[C@@H](O[C@H]2[C@H](OC(=O)[C@]34CCC(C)(C)C[C@H]3C3=CCC5[C@@]6(C)C[C@H](O)[C@H](O[C@@H]7O[C@H](CO[C@@H]8OC[C@H](O)[C@H](O)[C@H]8O)[C@@H](O)[C@H](O)[C@H]7O)C(C)(C)C6CC[C@@]5(C)[C@]3(C)C[C@H]4O)OC[C@@H](O)[C@@H]2O)[C@H](O)[C@H](O[C@@H]2OC[C@](O)(CO)[C@H]2O)[C@H]1O[C@@H]1OC[C@H](O)[C@H](O[C@@H]2OC[C@@H](O)[C@H](O)[C@H]2O)[C@H]1O` (stereo not given in full), the activity change, negative = inhibition is -0.436% [at 9.73 µM] (inactive). With `CC(=O)N(O)CCCCCN1C(=O)CCC1=O`, the Potency result was “inactive”. On the same count and under the same terms, for `CC(=O)N1CCN(NC(=O)c2ccc(F)cc2)CC1` the value was “inactive”; for `CC(C)(O)c1ccc2c(c1)C(=O)CC1[C@](C)(CO)CCC[C@]21C` (stereo not given in full), “inactive”; for `N[C@H]1C[C@H]1c1ccc(-c2cccc(O)c2)cc1`, “inactive”.

For the compound `COC(=O)C1=CO[C@@H](O[C@@H]2O[C@H](COC(=O)/C=C/c3cc(OC)c(O)c(OC)c3)[C@@H](O)[C@H](O)[C@H]2O)[C@@H]2C(CO)=CC[C@H]12`, the Potency entry was “inactive”. Still for that read-out and setting: as for `CO[C@@H](Cc1ccc(OCCc2nc(-c3ccccc3)oc2C)c2ccsc12)C(=O)O`, the entry is “inactive”; as for `C=C1CCC2C(C)(COC3OC(COC(=O)CC(=O)O)C(O)C(O)C3O)CCCC2(C)C1CCC1=CCOC1=O` (stereo not given), “inactive”; as for `C/C(=C\CCC(C(=O)O)C1CCC2(C)C3=C(CCC12C)C1(C)CCC(=O)C(C)(C)C1CC3)C(=O)O` (stereo not given), “inactive”.

For `CC1=CC(=O)CC(C)(CO[C@@H]2O[C@H](CO)[C@@H](O)[C@H](O)[C@H]2O)C1(O)/C=C/C(C)=C/C(=O)O` (stereo not given in full), the Potency entry is “inactive”. Still for that read-out and setting: as for `CNC(=O)c1ccc(Nc2ncc(C(F)(F)F)c(NCc3nccnc3N(C)S(C)(=O)=O)n2)cc1`, the entry is “inactive”; as for `CO[C@@]12CC3[C@@H]([C@@H](O)[C@@H](OC(C)=O)C4[C@](C)(COC(C)=O)CCC[C@]34C)[C@@H](C)C1=CC(=O)O2` (stereo not given in full), “inactive”. Consider `C=C(C)[C@H]1C[C@@H](O)C(=C)CC[C@@H](O)C(=C)[C@@H](O)C1`, for which the Potency result was “inactive”. `C=C(C)[C@@H](C)[C@H]1O[C@]23C[C@]4(CO2)C(CCC2[C@@]5(C)CC[C@H](O[C@@H]6OC[C@H](O)[C@H](O[C@@H]7O[C@H](CO)[C@@H](O)[C@H](O)[C@H]7O)[C@H]6O[C@@H]6O[C@@H](CO)[C@H](O)[C@H]6O)C(C)(C)C5CC[C@]24C)C3[C@@](C)(O)[C@@H]1OC(C)=O` (stereo not given in full): the Potency result was “inactive”.
